PubChem BioAssay (NCI)
About 79,000 compounds went through this panel and 15% of them were active in at least one assay; those are over-represented in the sample as a whole. Unmarked numbers belong to inactive results. The source made the active and inactive calls. Rule as the data show it: active = growth inhibition above about 70%; inactive = the rest.

Columns and labels:
[1] = NCI Yeast Anticancer Drug Screen. Data for the rad50 strain (AID 155);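 also: 0% = growth of vehicle-only cultures of the same strain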; conditions: S. cerevisiae rad50 strain growth inhibition; at 50.0 µM; active compounds read high
Outline: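 DNA repair mutant yeast, compound exposure, growth read-out; inhibition is taken relative to vehicle.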

[2] = NCI Yeast Anticancer Drug Screen. Data for the mec2-1 strain (AID 157); conditions: S. cerevisiae mec2-1 strain, at 50.0 µM, active compounds read high
Outline: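 mec2-1 yeast strain, carrying an alteration in DNA damage repair or cell cycle control, was exposed to compounds; growth inhibition was measured relative to vehicle-treated controls.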

[3] = NCI Yeast Anticancer Drug Screen. Data for the sgs1 mgt1 strain (AID 161);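 also: 0% = growth of cultures given vehicle only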; conditions: S. cerevisiae sgs1 mgt1 strain, at 50.0 µM, active compounds read high
Outline: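 Growth of a repair-deficient yeast mutant was monitored after compound treatment and expressed as inhibition relative to vehicle-treated cultures.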

[4] = NCI Yeast Anticancer Drug Screen. Data for the cln2 rad14 strain (AID 165);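 also: 0% = growth equal to vehicle treated cultures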; conditions: S. cerevisiae cln2 rad14 strain, at 50.0 µM, active compounds read high
Outline: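 Yeast carrying cln2 and rad14 alterations (cell cycle control and DNA damage repair) were exposed to compounds. Growth inhibition was measured against vehicle-treated controls.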

[5] = NCI Yeast Anticancer Drug Screen. Data for the bub3 strain (AID 167); conditions: S. cerevisiae bub3 mutant strain, at 50.0 µM, active compounds read high
Outline: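 In this screen, a yeast mutant lacking normal mitotic checkpoint function is challenged with compound. Relative growth versus vehicle gives the inhibition value.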

[6] = NCI Yeast Anticancer Drug Screen. Data for the mlh1 rad18 strain (AID 175); conditions: S. cerevisiae mlh1 rad18 strain growth inhibition; at 50.0 µM; active compounds read high
Outline: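 Growth inhibition of the yeast strain was measured after compound exposure and expressed relative to vehicle-treated controls. The strain carries defined defects in DNA damage repair.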

Row | Compound | growth inhibition [1] | growth inhibition [2] | growth inhibition [3] | growth inhibition [4] | growth inhibition [5] | growth inhibition [6]
1 | COc1cccc2c1C(=O)c1c(O)c3c(c(O)c1C2=O)C[C@@](O)(/C(C)=N\NC(=O)CCC(N)C(=O)O)C[C@@H]3OC1CC(N)C(O)C(C)O1 (stereo partly specified) (tested in a mixture with another compound) | -30.9% | -57.9% | 0.65% | -6.05% | -25.8% | -46.7%
2 | COC(=O)C1(C)CCCC2(C)C3CC(O)C(C(C)C)=CC3(O)CCC12 (stereo unspecified) | 10.2% | -4.65% | 15.9% | -12.6% | -1% | 15.3%
3 | FC(F)(F)c1nc(=S)c2cn[nH]c2[nH]1 | 4.35% | 31.1% | 8.45% | -12.2% | 35.5% | -5.3%
4 | CC(C)(C)C(=O)c1ccc(-c2ccccc2)cc1 | 17.4% | -5.55% | -6.45% | -56.3% | 6.7% | -2.1%
5 | O=C(O)Cc1cc2cccc([N+](=O)[O-])c2[nH]1 | 1.4% | 6.65% | 8.75% | -1.85% | -16.1% | 9.2%
6 | NC(CCC(=O)OCCn1c2ccccc2c2ccccc21)C(=O)O (stereo unspecified) | -1.9% | -2.4% | 3.3% | -2.1% | 18.1% | 3.95%
7 | O=C(NCc1ccncc1)Nc1ccc(Cc2ccc(NC(=O)NCc3ccncc3)cc2)cc1 | -8.05% | -19.1% | 0.2% | 15.3% | 3.5% | 4.25%
8 | CCOC(=O)c1ccc(N)c(C(O)(C(F)(F)F)C(F)(F)F)c1 | 94.5% (active) | 90.7% (active) | 94.1% (active) | 86.3% (active) | 92% (active) | 95.6% (active)
9 | CN(C)C(=O)OCC1COc2ccccc2O1 (stereo unspecified) | 15% | -23.6% | -23.1% | -70.2% | -11.1% | -12.6%
10 | O=C(Nc1ccc([N+](=O)[O-])cc1)Oc1c(Cl)cc(Cl)c(Cl)c1[N+](=O)[O-] | 43.6% | -18.7% | 57.2% | 25.6% | 2.3% | 60.4%
11 | CC(=O)Nc1ccc(C(F)(F)F)cc1 | -5.2% | -7.75% | -15.8% | -3.15% | -7.7% | 13.2%
12 | CC(=O)C1C(=O)NC(=O)C1=O (stereo unspecified) | -2.9% | -23.5% | -14.2% | 0.2% | -18.9% | -18.9%
13 | O=C1OCc2nc3c(c(-c4ccccc4C(F)(F)F)c21)C(=O)OC3 | -40.1% | -66.6% | -59.3% | -0.85% | -35.4% | -39%
14 | O=C(NCCCl)NC(Cc1ccccc1)Cc1ccccc1 | 6.65% | 10.7% | 15% | 53.7% | 2.1% | 31.4%
15 | COc1c(C)cc(-c2cc(C)c(OC)c(C)c2)cc1C | -3.45% | 8.05% | 1.7% | 9.4% | -8.8% | -3.55%
16 | O=c1c2cc(S(=O)(=O)Nc3ccccc3Cl)ccc2ncn1NS(=O)(=O)c1ccc(Br)cc1 | 35.2% | 1.8% | 31.9% | -0.4% | 19.5% | 23.9%
17 | O=C(O)C1CC1(c1ccccc1)c1ccccc1 (stereo unspecified) | 18.6% | 4.65% | -1.05% | -24.8% | -12.2% | 15.8%
18 | COc1cc(/C=N\NS(=O)(=O)c2ccc(N)cc2)ccc1O | 10.1% | -18.3% | 5.05% | 9.55% | -24.8% | 17.1%
19 | Cn1c(=O)c2c(nc(Br)n2CC(=O)CF)n(C)c1=O | 13.2% | 10.8% | -3.75% | -24.4% | 8% | 20.4%
20 | CC(=O)Nc1ccc(S(=O)(=O)N/N=C/C(=O)O)cc1 | -15.6% | -32.4% | -40% | -22.4% | 5.4% | -16.6%
21 | N#CCCN(c1ccc(C=Nc2ccccc2Cl)cc1)S(=O)(=O)c1ccccc1 | -18.1% | -9.8% | -13.7% | 4.25% | -6.5% | 16.2%

Row | Compound | growth inhibition [1] | growth inhibition [2] | growth inhibition [3] | growth inhibition [4] | growth inhibition [5] | growth inhibition [6]
22 | c1ccc(CCN(c2ccccc2)c2ccccc2)cc1 | 21.1% | -2.4% | -11.2% | 9.8% | 7.55% | 1.2%
23 | CCN(CC)n1c(N)nc2c1c(=O)n(C)c(=O)n2C | -9.05% | -6.65% | 2.95% | -24.6% | 9.65% | 13.3%
24 | NC1=C(O)c2cccc3cccc(c23)C1=O | 9.95% | 12.2% | 11.8% | 2.35% | 9.45% | 16.4%
25 | c1ccc(OCCCCN2CCNCC2)cc1 | 1.85% | -14.3% | 14.3% | -10.1% | 8.3% | -10.2%
26 | O=C1CSC(=S)N1/N=C/c1ccc([N+](=O)[O-])s1 | 97.8% (active) | 98.8% (active) | 98.3% (active) | 98.5% (active) | 98.8% (active) | 98.8% (active)
27 | CCOC(=O)C1=C(Nc2ccc(F)cc2)C(=O)N(CC)C1 | 1.3% | -15.3% | 24.4% | -6.45% | 19.9% | 21.4%
28 | CN(C)CN1CSC(=S)N(CN(C)C)C1 | 20.2% | 37% | 6% | -10.7% | -5% | 26.4%
29 | COC1=CC(=C(C#N)C(=Nc2ccccc2)SC)C=C(OC)C1=O | 34.1% | 19.1% | 48.9% | 15.3% | 20.6% | 43.6%
30 | CCCCCC(Oc1ccc(Cl)cc1Cl)C(=O)O (stereo unspecified) | 96.7% (active) | 85.6% (active) | 97.5% (active) | 93% (active) | 91.2% (active) | 93.5% (active)
31 | CCCCC(=O)N/N=C\c1cc(Cl)ccc1[N+](=O)[O-] | 17.6% | 1.6% | -6.65% | 33.2% | 7.7% | 1.05%
32 | CC(C)C1CCC2(C)C(CCC3C4(C)CCCC32OC4=O)C1 (stereo unspecified) | -17.7% | -13.6% | -4.8% | -27.2% | -0.15% | 23.7%
33 | COc1cc(C(=O)CCCC(=O)O)cc(OC)c1OC | -9.15% | 3.4% | 19.6% | 5.85% | 16.3% | 5.3%
34 | OCc1ccc2ccc3ccc(CO)nc3c2n1 | 14.4% | 15.4% | 5.6% | -25.4% | 15.4% | 13.9%
35 | CCCNCC(O)CNc1ccc(Cl)cc1 (stereo unspecified) | 3.1% | -7.15% | 2.05% | -9.4% | -4.3% | 5.65%
36 | CC(O)C(N=Cc1nc(-c2ccccc2)oc1O)C(=O)O (stereo unspecified) | -3.25% | -6.55% | 0% | 1.2% | -0.15% | 7.05%
37 | O=C1OC(c2ccc(O)c(O)c2)(c2ccc(O)c(O)c2)c2ccccc21 | -27.9% | -24.2% | -27.1% | 5.8% | -21.7% | -32.6%
38 | [Mn].[NH-]C(CSSCC(N)C(=O)O)C(=O)O (stereo unspecified) | -2.45% | -0.4% | -1% | 5.5% | 22.6% | 9%
39 | Cc1ccc(C)c(C(=O)c2ccccc2)c1C(=O)O | -24.6% | 7.8% | 12.8% | -29.9% | 7.7% | -4.15%
40 | CC(=O)C1CCC2C3CCC4CC5(CCC4(C)C3C(=O)CC12C)NC(C(=O)O)CS5 (stereo unspecified) | 2.25% | 3.4% | 5.85% | -6.25% | -0.6% | -1.35%
41 | NNc1ncnc2ccc(Cl)cc12 | 1.05% | -9.15% | 11.4% | 1.05% | 5.8% | 6.5%
